A short description of the assay: NCI Yeast Anticancer Drug Screen. Data for the mlh1 rad18 strain (AID 175). The conditions noted are these: S. cerevisiae mlh1 rad18 strain growth inhibition, stronger effect = higher value. As to the method:
Growth inhibition of yeast strains with defined genetic alterations is measured as a screen for potential anti-cancer activity. Selected strains with alterations in DNA damage repair or cell cycle control were exposed to compounds and growth inhibition was measured relative to vehicle treated controls. The strain used in this assay is mlh1 rad18

The mark [1] stands for this setting: at 5.0 µM (retest, dose inferred, filed as 0.5).
Setting [2] is: at 50.0 µM (retest, dose inferred, filed as 5.0).

The structures appear in SMILES notation. Compounds without any hit were thinned out: in the full panel of roughly 79,000, 15% have a hit. Unmarked numbers belong to inactive results. Calls of active or inactive are those of the source. Rule as the data show it: active = growth inhibition above about 70%; inactive = the rest.

With `C/C(=N\NC(=S)N1CCN(c2ccccn2)CC1)c1ccccn1`, the growth inhibition under setting [1] was 58%, the growth inhibition under setting [2] is 99% (active) and the growth inhibition (at 50.0 µM) is 88.3% (active).

As for `CCCCCCCC1SCC(=O)N1c1nncs1` (configuration not stated), the growth inhibition runs as follows: under setting [1], -10%; under setting [2], 73% (active); (at 50.0 µM) 5.7%.

On to `CCC[CH2][Sn]([CH2]CCC)([O]C(=O)c1cccc(F)c1)[O]C(=O)c1cccc(F)c1`, for which the growth inhibition is, setting by setting: under setting [1], -1%; under setting [2], -1%; (at 50.0 µM) 53%.

As to `O=C1C=CC(=O)c2c(O)c(N3CCC[C@H]3CO)c(Cl)c(O)c21`, the growth inhibition was 31% under setting [1], 90% (active) under setting [2] and 41.6% (at 50.0 µM).

Take `COc1ccc(C(c2cc3c(cc2O)OCO3)N2CCOCC2)cc1OC` (configuration not stated): the growth inhibition under setting [1] is -2%, the growth inhibition under setting [2] was 35% and the growth inhibition (at 50.0 µM) was 70.7% (active).

Turning to `O=C(O)C(CS)Nc1c2ccccc2nc2ccccc12` (configuration not stated), the growth inhibition runs as follows: under setting [1], 16%; under setting [2], 81% (active); (at 50.0 µM) 91.2% (active).

For `O=C1c2ccccc2C(=O)c2sc(Nc3cccc(Cl)c3)nc21`, the growth inhibition is 92% (active) under setting [1], 98% (active) under setting [2] and 90.5% (active) (at 50.0 µM).

Take `N#CSCc1c(Cl)cccc1Cl`: the growth inhibition is, setting by setting: under setting [1], 30%; under setting [2], 48%; (at 50.0 µM) 79.8% (active).

For `CC(C)(C)c1cc(C(O)(C(F)(F)F)C(F)(F)F)c(S)c(C(O)(C(F)(F)F)C(F)(F)F)c1`, the growth inhibition is, setting by setting: under setting [1], 4%; under setting [2], 95% (active); (at 50.0 µM) 99% (active).

In the case of `N#CSc1cc(SC#N)c2ccccc2c1N`, the growth inhibition was 8% under setting [1], -2% under setting [2] and 63.5% (at 50.0 µM).

As to `CC1=NN(C(=O)c2ccc(Cl)cc2)C(=O)C1N=Nc1ccc(S(=O)(=O)Nc2ncccn2)cc1` (configuration not stated), the growth inhibition is, setting by setting: under setting [1], 6%; under setting [2], 20%; (at 50.0 µM) 17.4%.

For the molecule `CC(C)C1(c2ccccc2)C(=O)c2ccccc2C1=O`, the growth inhibition under setting [1] was -8%, the growth inhibition under setting [2] is 37% and the growth inhibition (at 50.0 µM) is 46.1%.

In the case of `Cn1cc(NC(=O)c2cc(NC(=O)CCCCCCCCCCC(=O)Nc3cc(C(=O)Nc4cc(C(=O)NCCC(=N)N)n(C)c4)n(C)c3)cn2C)cc1C(=O)NCCC(=N)N`, the growth inhibition under setting [1] is 92% (active), the growth inhibition under setting [2] was 97% (active) and the growth inhibition (at 50.0 µM) is 90.2% (active).

In the case of `O=c1ccccn1CCc1cccc2cc(O)ccc12`, the growth inhibition is, setting by setting: under setting [1], -3%; under setting [2], 3%; (at 50.0 µM) 23.2%.

The values above are taken from PubChem BioAssay (NCI).
